Assay results reported in PubChem BioAssay.
Activity calls are given as the source filed them. Unless noted, no rule for the calls is given here.

Key:
[1] = test system: Wnt5a (protein binding on small-molecule microarray); assay: small molecules binding Wnt5a protein – biophysical, small-molecule microarray, 635/667 nm fluorescence, primary screen (AID 1142); conditions: 635 nm fluorescence, higher = more signal;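 also: fluorescence read at 667 nm with signal to noise per printed feature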
[2] = ATP-based viability of Huh7 replicon cells – cell-based, CellTiter-Glo luminescence, basal, 48 h, cytotoxicity control for HCV replication inhibitor project, primary screen (AID 1143); conditions: higher = more signal, called active from +8 up or from −8 down;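 also: Huh7 hepatoma cells carrying a hepatitis C replication reporter with no stimulus; test concentration not given here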
[3] = Pseudomonas biofilm growth suppression – PAO1 strain, BacTiter-Glo luminescence, LB-PBS, primary screen (AID 1144); conditions: P. aeruginosa PAO1 biofilm, 12 h, higher = more signal
[4] = basal CRE-LacZ reporter activity in PC12 – cell-based, unstimulated, primary screen (AID 1145); conditions: no forskolin, luminescence, 4.5 h, higher = more signal, called active from +8 up or from −8 down
[5] = forskolin-driven CRE-LacZ activity in PC12 – cell-based, CRE-LacZ reporter, forskolin-stimulated, primary screen (AID 1146); conditions: luminescence, 4.5 h, higher = more signal, called active from +8 up or from −8 down;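 also: PC12 cells with 6xCRE LacZ reporter stimulated by forskolin 10 µM; beta-galactosidase reporter signal reflecting CREB driven transcription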
[6] = biological target: Streptavidin (Streptomyces avidinii) (UniProt P22629); assay: compounds binding control protein streptavidin – biophysical, small-molecule microarray, 635/667 nm fluorescence, artefact control for SMM compound annotation, primary screen (AID 1147); conditions: higher = more signal;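 also: signal reflects streptavidin binding to arrayed compounds as a control protein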
[7] = probe aInhba binding on compound microarray – biochemical, small-molecule microarray, 635/667 nm fluorescence, primary screen (AID 1148); conditions: higher = more signal;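 also: score merges 667nm spot fluorescence with signal-to-noise for antibody binding to printed compounds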
Torsin-1A (Homo sapiens) [8] = biological target: Torsin-1A (Homo sapiens) (UniProt O14656); assay: TOR1A wild-type binding on microarray – cell lysate, small-molecule microarray, lysate, 635/667 nm, primary screen (AID 1149); conditions: COS7 hTOR1A-WT lysate, 635 nm fluorescence, higher = more signal
Torsin-1A (Homo sapiens) [9] = biological target: Torsin-1A (Homo sapiens) (UniProt O14656); assay: torsin A mutant lysate binding on microarrays – cell lysate, small-molecule microarray, COS7 lysate, 635/667 nm fluorescence, primary screen (AID 1150); conditions: COS7 hTOR1A mutant lysate, 635 nm fluorescence, higher = more signal;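 also: score pools 667 nm emission and signal to noise measuring lysate protein binding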
[10] = test system: Sonic hedgehog protein (Shh); assay: Sonic hedgehog microarray binding compounds – biochemical, small-molecule microarray, 635/667 nm fluorescence, primary screen (AID 1151); conditions: 635 nm fluorescence, higher = more signal;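 also: Shh protein binding to compounds spotted on small-molecule microarray slides; score combines spot fluorescence intensity with signal-to-noise across triplicate slides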
[11] = optical density shifts of acrAB sulA E. coli – strain DRC41, OD650, 48 h, E. coli filamentation inducer project, primary screen (AID 1152); conditions: higher = more signal, called active from +8 up or from −8 down;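 also: E. coli MC1000 strain DRC41 lacking acrAB efflux pump and sulA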
[12] = probe aLefty1 binding on compound microarray – biochemical, small-molecule microarray, 635/667 nm fluorescence, primary screen (AID 1153); conditions: higher = more signal;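 also: score merges spot fluorescence with signal-to-noise ratio from the scanned slide images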
[13] = plasmodial surface anion channel blockers, osmotic lysis – cell-based, P. falciparum Indochina, OD700, 1 h, primary screen (AID 1154); conditions: P. falciparum Indochina infected RBC osmotic lysis, higher = more signal, called active from +8 up or from −8 down
[14] = plasmodial surface anion channel blockers, osmotic lysis – cell-based, P. falciparum Indochina, OD700, 2 h, primary screen (AID 1155);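 also: lysis reports solute entry through the parasite surface anion channel PSAC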; conditions: P. falciparum Indochina infected erythrocytes, higher = more signal, called active from +8 up or from −8 down
[15] = changes in parasitized red cell lysis, either direction – P. falciparum Indochina, OD700, 3 h, PSAC antagonist project, primary screen (AID 1156); conditions: P. falciparum-infected erythrocytes, osmotic lysis, higher = more signal, called active from +8 up or from −8 down
[16] = plasmodial surface anion channel blockers, osmotic lysis – cell-based, P. falciparum Indochina, OD700, 18 h, primary screen (AID 1157); conditions: P. falciparum Indochina infected erythrocytes, osmotic lysis OD700, 18 h; higher = more signal, called active from +8 up or from −8 down
[17] = S6 kinase pathway phospho-S6 level changes – cell-based, A549, cytoblot, luminescence, serum-stimulated, primary screen (AID 1158); conditions: 5 h, higher = more signal;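 also: serum-stimulated A549 lung adenocarcinoma cells; signal is phosphorylated S6 detected by cytoblot immunostaining with HRP secondary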
[18] = biological target: NADPH oxidase 2 (Homo sapiens) (UniProt P04839); assay: compounds shifting NOX2 Amplex Red fluorescence – cell-based, HEK293-NOX2, PMA-stimulated, NOX inhibitor project, primary screen (AID 1159); conditions: 45 min, higher = more signal, called active from +8 up or from −8 down; also: test concentration not given here
[19] = biological target: NADPH oxidase 4 (Homo sapiens) (UniProt Q9NPH5); assay: compounds shifting NOX4 Amplex Red fluorescence – cell-based, HEK293-NOX4, tetracycline-induced, NOX inhibitor project, primary screen (AID 1160); conditions: HEK293-NOX4, Amplex Red H2O2 fluorescence, 45 min; higher = more signal, called active from +8 up or from −8 down
[20] = biological target: NADPH oxidase 5 (Homo sapiens) (UniProt Q96PH1); assay: compounds shifting NOX5 Amplex Red fluorescence – cell-based, HEK293-NOX5, NOX inhibitor project, primary screen (AID 1161); conditions: HEK293-NOX5, ionomycin, 45 min, higher = more signal
NADPH oxidase 5 (Homo sapiens), sequence (Q96PH1 whole entry, looked up): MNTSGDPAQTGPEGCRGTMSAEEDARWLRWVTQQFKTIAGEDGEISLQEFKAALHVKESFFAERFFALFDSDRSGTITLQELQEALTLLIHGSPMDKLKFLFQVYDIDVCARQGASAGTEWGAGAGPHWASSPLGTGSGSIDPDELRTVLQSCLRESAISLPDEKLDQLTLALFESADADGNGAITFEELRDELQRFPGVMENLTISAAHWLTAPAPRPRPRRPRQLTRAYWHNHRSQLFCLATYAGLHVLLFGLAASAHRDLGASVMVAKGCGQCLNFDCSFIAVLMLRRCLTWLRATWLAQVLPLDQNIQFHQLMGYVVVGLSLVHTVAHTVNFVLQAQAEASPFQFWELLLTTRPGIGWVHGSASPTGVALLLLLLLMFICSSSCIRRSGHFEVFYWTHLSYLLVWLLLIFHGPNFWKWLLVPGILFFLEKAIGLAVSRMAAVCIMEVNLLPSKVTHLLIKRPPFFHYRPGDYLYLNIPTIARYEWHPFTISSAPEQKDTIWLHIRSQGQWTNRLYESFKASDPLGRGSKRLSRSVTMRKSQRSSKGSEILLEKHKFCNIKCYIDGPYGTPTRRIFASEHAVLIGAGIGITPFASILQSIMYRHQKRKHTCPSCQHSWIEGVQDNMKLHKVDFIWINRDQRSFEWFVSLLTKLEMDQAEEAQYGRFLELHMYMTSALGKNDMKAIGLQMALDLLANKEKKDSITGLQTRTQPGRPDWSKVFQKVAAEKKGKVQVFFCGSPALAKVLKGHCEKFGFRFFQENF

Torsin-1A (Homo sapiens), sequence (O14656 whole entry, looked up): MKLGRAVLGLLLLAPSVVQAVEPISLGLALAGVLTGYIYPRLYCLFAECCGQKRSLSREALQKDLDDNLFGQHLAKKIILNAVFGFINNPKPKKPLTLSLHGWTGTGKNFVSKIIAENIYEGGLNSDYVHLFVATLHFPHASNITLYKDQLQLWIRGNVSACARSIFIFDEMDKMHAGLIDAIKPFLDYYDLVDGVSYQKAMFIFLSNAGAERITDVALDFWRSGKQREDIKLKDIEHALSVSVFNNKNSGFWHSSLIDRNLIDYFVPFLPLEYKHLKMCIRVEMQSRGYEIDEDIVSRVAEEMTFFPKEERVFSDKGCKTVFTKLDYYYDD
NADPH oxidase 2 (Homo sapiens), sequence (P04839 whole entry, looked up): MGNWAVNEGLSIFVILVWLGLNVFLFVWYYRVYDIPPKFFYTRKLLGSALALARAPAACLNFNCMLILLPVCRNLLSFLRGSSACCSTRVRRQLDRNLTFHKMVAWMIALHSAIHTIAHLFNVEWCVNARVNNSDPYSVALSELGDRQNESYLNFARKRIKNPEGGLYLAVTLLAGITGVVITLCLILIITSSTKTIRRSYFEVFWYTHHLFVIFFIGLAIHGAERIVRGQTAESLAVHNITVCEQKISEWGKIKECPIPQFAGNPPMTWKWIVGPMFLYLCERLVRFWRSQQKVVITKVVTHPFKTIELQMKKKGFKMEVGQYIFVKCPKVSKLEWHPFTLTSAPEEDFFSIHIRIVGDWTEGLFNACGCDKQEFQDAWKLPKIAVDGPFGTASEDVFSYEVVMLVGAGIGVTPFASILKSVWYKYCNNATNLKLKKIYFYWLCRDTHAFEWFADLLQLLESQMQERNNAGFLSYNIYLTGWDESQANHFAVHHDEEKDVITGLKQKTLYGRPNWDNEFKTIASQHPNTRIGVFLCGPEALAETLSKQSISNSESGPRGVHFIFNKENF
Streptavidin (Streptomyces avidinii), sequence (P22629 whole entry, looked up): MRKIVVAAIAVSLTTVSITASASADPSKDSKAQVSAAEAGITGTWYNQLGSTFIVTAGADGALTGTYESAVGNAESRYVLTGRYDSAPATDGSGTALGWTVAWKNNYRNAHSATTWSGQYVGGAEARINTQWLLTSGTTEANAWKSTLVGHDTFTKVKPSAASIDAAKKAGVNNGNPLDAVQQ
NADPH oxidase 4 (Homo sapiens), sequence (Q9NPH5 whole entry, looked up): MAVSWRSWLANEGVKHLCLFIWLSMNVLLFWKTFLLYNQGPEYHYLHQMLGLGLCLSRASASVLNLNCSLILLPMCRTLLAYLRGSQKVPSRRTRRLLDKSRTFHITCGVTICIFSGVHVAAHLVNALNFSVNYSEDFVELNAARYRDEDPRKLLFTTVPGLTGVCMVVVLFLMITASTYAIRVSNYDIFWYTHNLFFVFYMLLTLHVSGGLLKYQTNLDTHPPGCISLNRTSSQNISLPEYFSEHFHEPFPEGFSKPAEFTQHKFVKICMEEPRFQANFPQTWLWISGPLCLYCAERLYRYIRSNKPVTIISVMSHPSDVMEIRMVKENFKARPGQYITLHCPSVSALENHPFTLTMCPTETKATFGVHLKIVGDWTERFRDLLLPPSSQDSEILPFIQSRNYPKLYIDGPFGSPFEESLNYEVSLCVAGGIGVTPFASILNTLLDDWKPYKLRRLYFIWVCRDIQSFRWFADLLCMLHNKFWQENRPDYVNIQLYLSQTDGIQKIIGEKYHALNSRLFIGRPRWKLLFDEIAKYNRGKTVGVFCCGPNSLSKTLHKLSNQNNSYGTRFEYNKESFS

SMILES	composite z-score [1]	z-score [2]	z-score [3]	z-score [4]	z-score [5]	composite z-score [6]	composite z-score [7]	composite z-score (Torsin-1A (Homo sapiens) [8])	composite z-score (Torsin-1A (Homo sapiens) [9])	composite z-score [10]	z-score [11]	composite z-score [12]	z-score [13]	z-score [14]	z-score [15]	z-score [16]	z-score [17]	z-score [18]	z-score [19]	z-score [20]
COC(=O)[C@@]1(Cc2ccc(F)cc2)[C@H]2c3cc(C(=O)N(C)C)n(CCO)c3C[C@H]2CN1C(=O)c1ccccc1	-0.0929	-0.494 (inactive)	-0.0693 (inactive)	0.773 (inactive)	0.0355 (inactive)	-0.208	0.0464	0.149	0.297	-0.653	-0.285 (inactive)	0.0774	0.0154 (inactive)	-0.687 (inactive)	-1.25 (inactive)	-1.27 (inactive)	1.8	0.254 (inactive)	1.68 (inactive)	-2.18
C=CCC(OC(C)=O)[C@@H]1[C@@H](N(Cc2cc3ccccc3o2)C(=O)c2ccc(-c3ccccc3)cc2)c2cc(OCCCO)ccc2N1C(=O)c1ccc2ccccc2n1 (stereo not given in full)	-0.202	0.214 (inactive)	-0.115 (inactive)	2.46 (inactive)	-0.531 (inactive)	0.378	0.0228	0.179	0.165	0.135	0.803 (inactive)	-0.0534	1.01 (inactive)	0.698 (inactive)	-0.44 (inactive)	0.655 (inactive)	-0.113	1.88 (inactive)	-0.895 (inactive)	1.66
C=CCC(OC(C)=O)[C@@H]1[C@@H](N(Cc2cccc3ccccc23)C(=O)c2ccc(C)cc2)c2cc(OCCCO)ccc2N1C(=O)c1ccc2ccccc2n1 (stereo not given in full)	0.0305	-0.846 (inactive)	-0.106 (inactive)	0.642 (inactive)	0.154 (inactive)	0.2	0.0664	-0.0107	0.121	0.709	2.18 (inactive)	0.0009	1.83 (inactive)	-0.623 (inactive)	-1.16 (inactive)	-1.37 (inactive)	1.62	-0.604 (inactive)	0.807 (inactive)	2.44
CCCC[C@@H](O)C1=C(COC)Cn2c(=O)n(-c3ccccc3)c(=O)n2[C@H]1CO	-0.296	-0.915 (inactive)	-0.313 (inactive)	-0.0487 (inactive)	-1.11 (inactive)	-0.538	-0.128	-0.527	-0.577	0.223	4.01 (inactive)	-0.224	-0.0913 (inactive)	-0.696 (inactive)	-0.304 (inactive)	-2.74 (inactive)	1.9	-1.55 (inactive)	0.208 (inactive)	0.716
C=CCC(OC(C)=O)[C@@H]1[C@@H](N(Cc2cc3ccccc3o2)C(=O)Cc2ccc(OC)cc2)c2cc(OCCCO)ccc2N1C(=O)Cc1ccc2ccccc2c1 (stereo not given in full)	-0.211	-0.392 (inactive)	0.334 (inactive)	1.25 (inactive)	0.775 (inactive)	0.0489	-0.155	-0.773	-1.01	-0.155	-0.476 (inactive)	0.152	2.63 (inactive)	-0.005 (inactive)	1.35 (inactive)	0.308 (inactive)	0.638	-0.282 (inactive)	-0.427 (inactive)	1.21
CCCC=C(CCC)[C@@H](NC(=O)c1ccccc1)c1ccc(C(=O)OC)cc1	0.675	-4.41 (inactive)	-0.947 (inactive)	-0.379 (inactive)	0.0425 (inactive)	-0.0576	0.326	0.615	0.546	0.293	0.119 (inactive)	1.29	-0.072 (inactive)	0.502 (inactive)	-0.0759 (inactive)	-0.289 (inactive)	3.85	-3.83 (inactive)	-3.23 (inactive)	-1.45
CN1C(=O)C2C(C1=O)C1C=C(c3ccc(CO)cc3)C2C(c2cccs2)N1C (stereo not given)	-0.192	-1.04 (inactive)	2.04 (inactive)	1.98 (inactive)	-0.999 (inactive)	1.56	-0.0523	0.233	0.221	0.237	0.894 (inactive)	0.186	3.57 (inactive)	1.29 (inactive)	1.43 (inactive)	0.699 (inactive)	-0.105	0.158 (inactive)	-1.96 (inactive)	-0.45
CC(C)[C@@H](C(=O)O)n1cc(-c2ccccc2)nn1	0.0953	0.0466 (inactive)	0.69 (inactive)	0.251 (inactive)	0.0824 (inactive)	1.23	0.019	0.466	1.16	0.128	-1.08 (inactive)	0.241	0.354 (inactive)	0.217 (inactive)	-0.406 (inactive)	0.0394 (inactive)	-0.299	-0.7 (inactive)	0.521 (inactive)	-0.167
Cc1ccccc1C(O)C1C=CC2C(=O)N(c3ccccc3)C(=O)C2N1Nc1ccccc1F (stereo not given)	0.0624	0.198 (inactive)	-0.626 (inactive)	-1.09 (inactive)	-0.283 (inactive)	1.14	0.0569	0.575	1.25	-0.255	-1.37 (inactive)	0.649	10.8 (active)	2.28 (inactive)	0.39 (inactive)	1.1 (inactive)	-1.16	-2.02 (inactive)	-5.43 (inactive)	-3.71
COc1ccc(CCNC(=O)[C@@]2(Sc3ccc(C)cc3)CC(=O)N(Cc3cc(C(F)(F)F)cc(C(F)(F)F)c3)[C@@H]2c2ccc(CO)cc2)cc1	-0.668	0.305 (inactive)	0.731 (inactive)	0.495 (inactive)	0.84 (inactive)	-0.959	-0.127	-1.43	-1.53	-2.14	-0.601 (inactive)	0.469	1.54 (inactive)	0.518 (inactive)	0.0927 (inactive)	-0.0392 (inactive)	0.0684	-0.626 (inactive)	0.539 (inactive)	1.02
C=CCNC(=O)[C@@H]1[C@H]2C(=O)O[C@H](c3ccccc3)[C@H](c3ccccc3)N2[C@H](c2ccccc2OCCO)[C@@]12C(=O)N(C(=O)OCCOC)c1ccc(C#CCCO)cc12	0.304	-3.34 (inactive)	-0.976 (inactive)	-0.0768 (inactive)	-0.466 (inactive)	0.284	0.0649	0.338	1.35	1.06	-0.288 (inactive)	0.209	2.62 (inactive)	1.15 (inactive)	0.123 (inactive)	0.167 (inactive)	0.568	1.57 (inactive)	1.31 (inactive)	0.165
C=C(COC)/C(=C/C[C@@H](OC(C)=O)c1ccccc1OCCO)c1cc(C(=O)OC)ccc1OC	0.143	-1 (inactive)	-0.765 (inactive)	11.4 (active)	0.323 (inactive)	-0.333	-0.188	0.237	0.612	0.94	0.0999 (inactive)	0.0945	17.2 (active)	2.52 (inactive)	1.68 (inactive)	1.04 (inactive)	-0.0651	0.857 (inactive)	-0.16 (inactive)	-1.46
O=c1cccc(-c2ccccc2C(F)(F)F)o1	0.297	-0.121 (inactive)	0.0176 (inactive)	-0.471 (inactive)	-0.12 (inactive)	-0.318	0.763	0.242	0.0563	-0.999	-0.934 (inactive)	0.69	0.168 (inactive)	0.761 (inactive)	-0.627 (inactive)	0.341 (inactive)	-0.67	0.409 (inactive)	0.0518 (inactive)	-0.982
O=C1OCCC=C[C@H]2OC34C=CCN(c5ccc(Cl)cc5)C(=O)[C@H]3N(CCO)C(=O)[C@@H]4C12 (stereo not given in full)	-0.524	0.373 (inactive)	0.108 (inactive)	-0.228 (inactive)	-0.256 (inactive)	-1.23	-0.159	-1.97	-0.0899	-0.524	-0.232 (inactive)	-0.0501	0.773 (inactive)	0.183 (inactive)	0.766 (inactive)	0.355 (inactive)	-0.509	1.69 (inactive)	-0.0621 (inactive)	1.48
COc1ccc(NN2C(C(O)c3cc(C(F)(F)F)cc(C(F)(F)F)c3)C=CC3C(=O)N(C4CCCCC4)C(=O)C32)cc1 (stereo not given)	0.397	-2.42 (inactive)	-1.1 (inactive)	-0.723 (inactive)	-0.504 (inactive)	0.837	1.19	0.408	1.19	-0.0356	-0.523 (inactive)	1.41	1.62 (inactive)	0.507 (inactive)	0.545 (inactive)	0.632 (inactive)	-0.35	-0.934 (inactive)	-1.64 (inactive)	-1.35
CCOC(=O)C[C@H]1[C@H](OC(=O)c2ccc(-c3ccccc3)cc2)[C@@H](NC(=O)CC(C)C)c2cc(OCCCO)ccc2N1C(=O)Cc1ccc(OC)cc1	0.0564	-0.155 (inactive)	0.606 (inactive)	0.0035 (inactive)	-0.163 (inactive)	0.438	-0.0223	-0.111	0.508	-0.307	-0.931 (inactive)	-0.323	3.94 (inactive)	0.786 (inactive)	-0.348 (inactive)	0.261 (inactive)	-0.0775	-0.521 (inactive)	1.12 (inactive)	2.11
